{"source": "paper PMC4336329", "about": "(PLoS ONE, 2015)", "note": "The whole screen tested about 310,000 compounds, of which about 2,200 (0.71%) showed an effect of 50% or more. Effects have a minus sign here. This is one part of a sample in which strong results are shown more often than they occur."}
{"target": "human ether-à-go-go-related gene (hERG) potassium channel (human, UniProt Q12809)", "sequence (Q12809 whole entry, looked up)": "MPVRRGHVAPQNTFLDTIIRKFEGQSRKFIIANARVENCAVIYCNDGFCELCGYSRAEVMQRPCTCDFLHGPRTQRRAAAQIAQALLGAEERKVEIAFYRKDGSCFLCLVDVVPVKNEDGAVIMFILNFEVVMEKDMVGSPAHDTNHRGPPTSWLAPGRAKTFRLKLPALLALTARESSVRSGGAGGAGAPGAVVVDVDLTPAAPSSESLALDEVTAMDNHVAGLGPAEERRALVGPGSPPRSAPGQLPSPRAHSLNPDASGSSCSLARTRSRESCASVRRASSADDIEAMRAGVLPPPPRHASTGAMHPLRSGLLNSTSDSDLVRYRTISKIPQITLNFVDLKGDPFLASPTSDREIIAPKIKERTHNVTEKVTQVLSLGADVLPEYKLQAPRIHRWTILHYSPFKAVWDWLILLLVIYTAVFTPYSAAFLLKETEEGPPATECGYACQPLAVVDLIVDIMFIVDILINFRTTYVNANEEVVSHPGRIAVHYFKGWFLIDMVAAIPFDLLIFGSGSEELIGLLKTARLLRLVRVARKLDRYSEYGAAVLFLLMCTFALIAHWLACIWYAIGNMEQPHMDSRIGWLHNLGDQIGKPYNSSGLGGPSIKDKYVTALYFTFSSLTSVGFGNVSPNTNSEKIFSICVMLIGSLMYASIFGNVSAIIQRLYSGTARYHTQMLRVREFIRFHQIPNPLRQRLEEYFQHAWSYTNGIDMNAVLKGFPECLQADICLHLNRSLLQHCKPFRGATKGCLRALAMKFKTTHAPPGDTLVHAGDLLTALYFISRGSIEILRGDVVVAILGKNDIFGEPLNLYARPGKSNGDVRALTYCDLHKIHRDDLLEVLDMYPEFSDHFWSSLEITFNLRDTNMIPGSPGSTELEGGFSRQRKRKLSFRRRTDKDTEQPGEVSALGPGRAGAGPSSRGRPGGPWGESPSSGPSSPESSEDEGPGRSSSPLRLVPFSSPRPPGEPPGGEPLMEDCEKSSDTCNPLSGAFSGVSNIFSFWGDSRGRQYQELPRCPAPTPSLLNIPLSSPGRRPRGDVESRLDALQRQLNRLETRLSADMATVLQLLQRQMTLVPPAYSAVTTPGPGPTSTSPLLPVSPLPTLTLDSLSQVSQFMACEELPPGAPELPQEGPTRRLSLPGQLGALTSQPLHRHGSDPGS", "assay": "primary screen, population patch clamp on CHO cells stably expressing hERG; higher = less effect of the substance", "method": "Briefly, Chinese hamster ovary (CHO) cells stably expressing the hERG channel were dislodged from tissue culture flasks and dispensed into PPC plates. […] During the recording, background leak currents were estimated by a 100 ms step to -80 mV from an initial holding potential of -70 mV and subtracted from the subsequent current measurement. The campaign was conducted in two phases using slight differences in recording protocol. In the first phase, the initial voltage pulse used a 100 ms step to -30 mV from a holding potential of -70 mV, a 2 s conditioning step to +25 mV, and a 2 s test step to -30 mV. During the second phase of the screen, the potential during the conditioning step was raised to +45 mV. In both phases of the campaign, a secondary voltage pulse was applied using the same parameters as the second phase initial pulse. The initial and secondary pulses were applied in the absence of compound, and upon application of 1 μM and 10 μM test concentrations. Small molecule effects on hERG current density were quantified by […].", "units": {"hERG current change (%, negative = inhibition) at 1uM": "%"}}
{"smiles": "CN1CCN(C(CNS(=O)(=O)c2ccc(Br)cc2)c2ccc3c(c2)OCO3)CC1", "note": "(stereo not shown)", "hERG current change (%, negative = inhibition) at 1uM": -59.5}
{"smiles": "CC(=O)N1CCN(CC(=O)Nc2cc([N+](=O)[O-])ccc2Cl)CC1", "hERG current change (%, negative = inhibition) at 1uM": 1.54}
{"smiles": "COc1ccc(CCN(C)C2CCCN(S(C)(=O)=O)C2)cc1OC", "note": "(stereo not shown)", "hERG current change (%, negative = inhibition) at 1uM": 6.5}
{"smiles": "COc1ccc(C)cc1S(=O)(=O)NCC(c1ccc2c(c1)OCO2)N1CCN(C)CC1", "note": "(stereo not shown)", "hERG current change (%, negative = inhibition) at 1uM": -54.9}
{"smiles": "CCOc1ccc(OCCC(=O)Nc2ccc3c(c2)OCO3)cc1", "hERG current change (%, negative = inhibition) at 1uM": 11.1}
{"smiles": "CCOc1ccc(C(=O)CCC(=O)N2CCC(C(=O)OC)CC2)cc1", "hERG current change (%, negative = inhibition) at 1uM": 10.1}
{"smiles": "CC(C)(C)c1ccc(OC(=O)c2ccc(-n3cncn3)nc2)cc1", "hERG current change (%, negative = inhibition) at 1uM": 10.9}
{"smiles": "Cc1ccc(NC(=S)NCCN(C2CCCCC2)C2CCCC2)cc1", "hERG current change (%, negative = inhibition) at 1uM": -10.5}
{"smiles": "Cc1ccc(NC(=O)CCN2CCN(C/C=C/c3ccccc3)CC2)cc1C.Cl", "hERG current change (%, negative = inhibition) at 1uM": -53.2}
{"smiles": "CC(C)=CCCC(C)CN1CCC(n2nccc2NC(=O)C2CCCC2)CC1", "note": "(stereo not shown)", "hERG current change (%, negative = inhibition) at 1uM": -50.3}
{"smiles": "Cc1ccc(S(=O)(=O)c2cc3c(=O)n4cccc(C)c4nc3n(CC3CCCO3)c2=N)cc1C", "note": "(stereo not shown)", "hERG current change (%, negative = inhibition) at 1uM": 12.9}
{"smiles": "Cc1cc(C)n2nc(SCc3ccc(C#N)cc3)nc2n1", "hERG current change (%, negative = inhibition) at 1uM": 6.64}
{"smiles": "CC(C)(C)NCc1cc2ccccc2[nH]c1=O", "hERG current change (%, negative = inhibition) at 1uM": 8.1}
{"smiles": "COc1ccc(N2CCN(CCCNC(=O)c3cc4sccc4n3C)CC2)cc1", "hERG current change (%, negative = inhibition) at 1uM": -77.7}
{"smiles": "NC(=O)c1ncn([C@@H]2O[C@H](CO)[C@@H](O)[C@H]2O)n1", "hERG current change (%, negative = inhibition) at 1uM": 25.8}
{"smiles": "CN(C)c1ccc(-c2noc(C3CCN(S(=O)(=O)c4cccc(C(=O)O)c4)CC3)n2)cc1", "hERG current change (%, negative = inhibition) at 1uM": 13.6}
{"smiles": "O=C(CSc1nnc(CNC(=O)c2ccccc2F)o1)Nc1cccc(C(F)(F)F)c1", "hERG current change (%, negative = inhibition) at 1uM": 16}
{"smiles": "Cc1ccn2c(=O)nc(SCC(=O)N3CCCCCC3)nc2c1", "hERG current change (%, negative = inhibition) at 1uM": 19.6}
{"smiles": "O=C(CSc1nnc(-c2cccnc2)n1CCN1CCCCC1)Nc1cccc(Cl)c1", "hERG current change (%, negative = inhibition) at 1uM": -80.3}
{"smiles": "CCOC(=O)C1(CCOc2ccccc2)CCN(Cc2ccc(F)c(OC)c2)CC1", "hERG current change (%, negative = inhibition) at 1uM": 5.6}
{"smiles": "CCCn1c(N2CCN(CC(=O)NCc3cccs3)CC2)nc2ccccc21", "hERG current change (%, negative = inhibition) at 1uM": -62.7}
{"smiles": "Cc1cc(C)n(CC(O)CN(c2ccccc2)S(=O)(=O)c2ccc3ccccc3c2)n1", "note": "(stereo not shown)", "hERG current change (%, negative = inhibition) at 1uM": 6.41}
{"smiles": "O=C(N/C(=C/c1ccc([N+](=O)[O-])cc1)C(=O)N1CCOCC1)c1ccco1", "hERG current change (%, negative = inhibition) at 1uM": -34.6}
{"smiles": "CCOC(=O)N1CCC(NC(=O)c2cc(C(=O)Nc3ccc(OC)c(OC)c3)ccc2CO)CC1", "hERG current change (%, negative = inhibition) at 1uM": 4.41}
{"smiles": "Cc1ccc([N+](=O)[O-])c2c1C(N1CC(C)OC(C)C1)C(C)(C)O2", "note": "(stereo not shown)", "hERG current change (%, negative = inhibition) at 1uM": 17.1}
{"smiles": "Cc1ccc(Nc2nc(N)nc(CN3CCN(Cc4ccc5c(c4)OCO5)CC3)n2)cc1", "hERG current change (%, negative = inhibition) at 1uM": -53.4}
{"smiles": "O=C(NCc1ccc(C(=O)N2CCC3(CC2)OCCO3)cc1)c1ccc2c(c1)OCO2", "hERG current change (%, negative = inhibition) at 1uM": 5.42}
{"smiles": "COCc1cc(=O)[nH]c(Nc2nc(C)c3ccccc3n2)n1", "hERG current change (%, negative = inhibition) at 1uM": 6.35}
{"smiles": "CCn1c(/C=C/Nc2ccccc2)[n+](CC)c2cc(Cl)c(Cl)cc21.[I-]", "hERG current change (%, negative = inhibition) at 1uM": -87.2}
{"smiles": "Cc1ccc(S(=O)(=O)N2CCN(c3ccc(C(F)(F)F)cc3[N+](=O)[O-])CC2)cc1", "hERG current change (%, negative = inhibition) at 1uM": 2.51}
{"smiles": "CC(Cc1ccccc1Sc1ccccc1O)N(C)C.Cl", "note": "(stereo not shown)", "hERG current change (%, negative = inhibition) at 1uM": 3.67}
{"smiles": "COc1ccc(OC)c(C2CC(=O)NC(SC)=C2C#N)c1", "note": "(stereo not shown)", "hERG current change (%, negative = inhibition) at 1uM": 7.92}
{"smiles": "Cc1c(Cl)cccc1NC(=O)COc1ccc(S(=O)(=O)N2CCOCC2)cc1", "hERG current change (%, negative = inhibition) at 1uM": 3.86}
{"smiles": "COc1ccc(OCCSc2nc(C)c(Cc3ccccc3)c(=O)[nH]2)cc1", "hERG current change (%, negative = inhibition) at 1uM": 7.38}
